Source: PubChem (National Center for Advancing Translational Sciences (NCATS))
Only some compounds are listed: those with a hit (about 14% of all), similar ones and a draw of the others.
HSD17B inhib: blocks hydroxysteroid 17-beta dehydrogenase activity; Q99714; recombinant HSD17B10, NADH fluorescence kinetic; Potency, µM (top dose mostly 57.1 µM), for inactives: top-dose activity change, negative = inhibition, usual class: inhibitors; hit rate 7.6% among 75,000;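 also: the protocol describes HADH2 (HSD17B10) and not the HSD17B4 of the title; potency is read from the fitted curve at half-maximal effect; % is scaled to controls: 0 for no effect and ±100 for the full control effect; nearly all actives have a fitted effect of over 70% in size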
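Enzyme plus compound, 15 min room temperature; substrate mix added (NAD+ 1 mM, beta-hydroxybutyryl-CoA 90 uM final); plates read kinetically for NADH fluorescence. HADH2 was His-tagged, E. coli-derived, 20 nM.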
AID923: qHTS Assay for Allosteric/Competitive Inhibitors of Caspase-1: Spectroscopic Profiling in AFC Spectral Region; compound fluorescence, AFC spectral region (405/520 nm); Potency, µM (titrated, usually from 57.5 µM), for the others: top-dose fluorescence increase, most hits filed as activators; hit rate 1.1% among 75,000; also: potency is read from the fitted curve at half-maximal effect; 0% is about no effect
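Titrations up to 57 uM read every 20 sec for 3 min (405/520 nm) with 50 nM caspase 1 and 5 uM Ac-WEHD-AFC, pH 7.5 HEPES buffer. Fluorescence-vs-time intercept gave baseline, scaled against on-plate AFC standard.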
4MU fluor: compounds fluorescent in 4-MU spectral region. compound autofluorescence, 340/450 nm, 4-MU equivalents; stronger effect = higher value. max dye-equivalent concentration, M. hit rate 11% among 59,000. AID 589; in the data active = max dye-equivalent concentration above about 10 nM; inconclusive = mostly about 1.1 nM to 9.6 nM
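Intrinsic fluorescence at 340/450 nm (ex/em) was read after 15 min at room temperature in pH 8.0, 100 mM Tris. Each compound concentration expressed as 4-MU-equivalent concentration from a six-point 4-MU standard series on each plate.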
HADH2 inh: HADH2 (human) dehydrogenase inhibition. recombinant HADH2, NADH fluorescence, beta-hydroxybutyryl-CoA. Q99714. hit rate 3.4% among 73,000. Potency, µM (doses to about 57.1 µM), without a hit: at the highest dose activity change, negative = inhibition, most hits filed as inhibitors. AID 886; also: potency is read from the fitted curve at half-maximal effect; % is scaled to controls: 0 for no effect and ±100 for the full control effect; nearly all actives have a fitted effect of over 60% in size
Target sequence (Q99714 whole entry, looked up, one chain of several): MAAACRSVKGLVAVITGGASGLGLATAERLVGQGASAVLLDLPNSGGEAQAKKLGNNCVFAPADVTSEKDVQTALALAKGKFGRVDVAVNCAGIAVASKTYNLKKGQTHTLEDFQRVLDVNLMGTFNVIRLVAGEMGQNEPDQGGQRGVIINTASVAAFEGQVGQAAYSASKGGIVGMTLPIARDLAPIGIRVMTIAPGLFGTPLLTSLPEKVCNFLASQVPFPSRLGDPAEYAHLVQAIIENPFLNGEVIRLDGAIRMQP
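NADH fluorescence (ex 360/em 450 nm) read every 30 s for 4 min; activity taken as last-minus-first time point difference. Enzyme 20 nM, NAD+ 1 mM, beta-hydroxybutyryl-CoA 90 uM, pH 9.0 Tris buffer.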
CRE-bla Fsk: modulators of forskolin-stimulated CRE signaling in CHO cells; Potency, µM (doses to about 38.2 µM), for inactives: at the highest dose activity change, negative = inhibition, actives largely listed as activators; CHO CRE-bla reporter (cAMP response element driving beta-lactamase), forskolin EC10, beta-lactamase ratio; hit rate 2.5% among 71,000; active = well fitted activation curve with a large enough effect in the signal ratio, with a control signal flat, not every such curve was filed as active; inconclusive = small, poorly fitted or top-dose-only effect, or effect the other way, or a change in a side signal; the % refers to the signal ratio; also: potency is read from the fitted curve at half-maximal effect; % of control where 0% means no effect
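Beta-lactamase reporter under a cAMP responsive element in CHO cells; compounds tested in titration series against EC10 NKH 477, 3 h at 37 °C. Read-out: CCF4 FRET ratio 460nm/530nm (excitation 405nm) giving %Activity, fitted to AC50.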
A350 fluor: compounds fluorescent in Alexa 350 spectral region | Compound autofluorescence, 340/450 nm, Alexa 350 dye-equivalents; stronger effect = higher value | max dye-equivalent concentration, M | hit rate 11% among 59,000 | AID 590; in the data active = max dye-equivalent concentration above about 10 nM; inconclusive = mostly about 1.1 nM to 9.6 nM
* = called active by the depositor; i = inactive; ? = inconclusive; . = no result given; ! = not confirmed by another sample; [ ] = another dose, or the depositor's remark. Unless noted, calls follow the shape of the dose curve; as a rule, active = well fitted curve in the direction sought with a large enough effect; inconclusive = small, poorly fitted or top-dose-only effect, or another doubt; inactive = no such curve, though single readings can be large; an effect the other way counts as inactive or inconclusive.

SMILES	HSD17B inhib	AID923	4MU fluor	HADH2 inh	CRE-bla Fsk	A350 fluor
ClCc1ccccc1	3%	-2%	.	-4%	0%	.
CC(C)[C@]1(O)[C@@H](OC(=O)c2ccc[nH]2)[C@]2(O)[C@@]3(C)C[C@@]4(O)O[C@@]5([C@H](O)[C@@H](C)CC[C@]35O)[C@]2(O)[C@]41C	9%[11.4 µM]	-1%[11.5 µM]	i	14%[11.4 µM]	10%[7.6 µM]	i
C=C(C)CN1CC[C@@]23c4c5ccc(O)c4O[C@H]2c2[nH]c4ccccc4c2C[C@]3(O)[C@@H]1C5	-4%	-2%	.	5%	?	.
CC(C)[C@@]1(NC(=O)[C@@H]2C[C@H]3c4cccc5[nH]cc(c45)C[C@@H]3N(C)C2)O[C@@]2(O)[C@H]3CCCN3C(=O)[C@@H](Cc3ccccc3)N2C1=O	.	.	i	0%	-26%	i
NC(N)=Nc1ccc2[nH]c3c(c2c1)C[C@]1(O)[C@@H]2Cc4ccc(O)c5c4[C@]1(CCN2CC1CC1)[C@H]3O5	4µM*	-4%	i	10µM*	-1%	i
C=CCc1c(C)[nH]c(=S)c(C#N)c1C	?	0%	1.5e-08M*	13µM*	?	1.9e-08M*
O=C(Oc1ccccc1)N1CCC[C@@]2(CCN(Cc3ccccc3)C2)C1	6%	3%	i	0%	-3%	i
COc1ccc(-c2nc(CSCC(=O)N3CCC4(CC3)OCCO4)c(C)o2)cc1OC	32µM*	-1%	i	-3%	?	i
CN(C)[C@@H]1C(=O)C(C(N)=O)=C(O)[C@]2(O)C(=O)C3=C(O)c4c(O)cccc4[C@@](C)(O)[C@H]3[C@H](O)[C@@H]12	13µM*	-3%[25.7 µM]	3e-08M*	6.3µM*	-2%[17.1 µM]	2.9e-08M*
Clc1cccc(C(Cl)(Cl)Cl)n1	0%	2%	.	-4%	5%	.
C=CCn1c(O)c(C(C)=NCc2cc(OC)cc(OC)c2)c(=O)[nH]c1=O	7%	1%	1.9e-08M*	5%	?	2.5e-08M*
CCn1cc(C(=O)O)c(=O)c2cc3c(cc21)OCO3	?	1%	6.3e-08M*!	-3%	-3%[17.1 µM]	6.1e-08M*!
NCCCP(=O)(O)CC1CCCCC1	3%	-1%	.	8%	1%	.
COc1cccc(-c2nc(CS(=O)CC(=O)N3CCC4(CC3)OCCO4)c(C)o2)c1 (centres undefined)	0%	0%	i	-10%	?	i
CC(=O)N1CCN(c2ccc(N=Cc3c(O)n(-c4ccc(Cl)cc4)c(=O)[nH]c3=O)cc2)CC1	-8%	4%	i	-21%	?	i
C/C=C(\C)C(=O)O[C@@H]1C(C)=C2[C@H]([C@@H]1OC(=O)CCCCCCC)[C@@](C)(OC(C)=O)C[C@@H](OC(=O)CCC)[C@@]1(O)[C@H]2OC(=O)[C@]1(C)O	-18%	-2%	i	-14%	?	i
CC(CO)NC(=O)C1C=C2c3cccc4[nH]cc(c34)C[C@H]2N(C)C1 (some centres undefined)	32µM*	-3%	.	.	.	.
CCOC(=O)c1c(C)c(P(=S)(N2CCOCC2)N2CCOCC2)n(C)c1C	-15%	-1%	i	10µM*	10%	i
CCCCn1c(O)c(C=NC2CC3CCC2(C)C3(C)C)c(=O)[nH]c1=O (centres undefined)	-19%	7%	1.6e-07M*	1%	13µM*	1.5e-07M*
c1ccc(/N=C2\N=C(Nc3ccccn3)c3ccccc32)nc1	-13%	3%	1.2e-08M*	35%	?	2.3e-08M*
CC(C)n1cc2c3c(cccc31)[C@@H]1C[C@H](C(=O)O[C@@H](C)[C@H](C)O)CN(C)[C@H]1C2	?	-2%	?	-16%	1%	?
C=CCn1c(O)c(C(C)=NCc2cccnc2)c(=O)[nH]c1=O	1%	-1%	i	1%	?	i
COC(=O)c1c(C)n(Cc2ccc3c(c2)OCO3)c2ccc(O)cc12	-26%	-2%	i	?	11%	i
